HCV inhibitor – blocks hepatitis C virus; Huh7.5.1 HCVcc-Cre infection, luciferase reporter, 44 h; Potency, µM (doses to about 41.8 µM), inactives show at the highest dose activity change, negative = inhibition, hits mostly inhibitors; 340,000 compounds, 3.4% hits; further: potency means the concentration at half of the fitted maximal effect
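After 44 h co-culture of compound, cells and HCVcc-Cre (~0.5 moi), substrate is added for 15 min at room temperature and luciferase measured over 15 sec. Cells were seeded at 1,000/well and pre-cultured 4 h.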
HCMV antiviral – blocks human cytomegalovirus replication; HFF cells, HCMV-luciferase reporter, 72 h; active compounds read low; activity change, negative = inhibition, % at 57.5 µM; 410,000 compounds, 4.5% hits; AID 1259415; in the data active means activity change below about -60%; inconclusive means no clear call, values can overlap the other calls; inactive means above about -39%
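After 16 h attachment at 37C, HFF cells received test compound and HCMV-luciferase (1 PFU/cell); reporter luminescence read 72 h later, data normalized against buffer-only and known inhibitor Salinomycin.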
Pf growth 48h – P. falciparum growth inhibition at 48 hours (one generation) | Potency, µM (doses to about 28.7 µM), inactives show at the top dose activity change, negative = inhibition, usual class: inhibitors | P. falciparum luciferase growth in erythrocytes, 48 h | AID 504832 | 310,000 compounds, 5.9% hits; further: potency means the concentration at half of the fitted maximal effect
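Growth was read as firefly luciferase luminescence after a 48 h, 37 C, 5% CO2 exposure of compounds to reporter-bearing P. falciparum cultures (0.1% parasitemia, 2% hematocrit final) in Albumax-supplemented RPMI 1640.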
Pf growth 96h – P. falciparum growth inhibition at 96 hours; AID 504834; 320,000 compounds, 6.9% hits; P. falciparum luciferase reporter growth, 96 h; Potency, µM (doses to about 28.7 µM), for inactives: at the highest dose activity change, negative = inhibition, hits mostly inhibitors; further: potency means the concentration at half of the fitted maximal effect
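Delayed-death screen, second-generation endpoint: infected erythrocytes, 2% hematocrit, 0.05% parasitemia final; 96 hours at 37 C, 5% CO2; luciferase detection reagent; luminescence decrease equals reduced growth.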
Starred values were filed as active, the others as inactive; u = inconclusive; x = no result given; [ ] = another dose, or the depositor's remark. Rows were chosen to be rich in hits. Some 13% of all compounds tested hit in one or more screens of this group. Unless noted, the call rests on the fitted dose curve; in most records, active means well fitted inhibition curve with a large enough effect; inconclusive means small, poorly fitted or top-dose-only effect, or another doubt; inactive means no such curve, though single readings can be large or run the other way. On the % scale 0 is the no-effect control and ±100 the full control effect.

SMILES | HCV inhibitor | HCMV antiviral | Pf growth 48h | Pf growth 96h
Cn1c(=O)c2c(nc(CN3CCN(C(=O)c4ccco4)CC3)n2Cc2ccc(Cl)cc2)n(C)c1=O | -7.7% | 38.2 | 7.38µM* | 4.4%[5.75 µM]
NC1=NC(=O)C(Cc2cc(Cl)ccc2Cl)S1 (centres undefined) | 11.2% | -13.4 | 31.4% | u
Nc1nc(-c2ccc(Cl)cc2)nnc1-c1ccc(Br)cc1 | 8.5% | -4.7 | 87.3% | 122.5%
CC(=O)N1CCCC1c1nc2ccccc2n1Cc1ccccc1Cl (centres undefined) | x | 2.0 | x | x
COc1ccc(N(C)C(=O)c2oc(=O)c3ccccc3c2-c2ccc(C)cc2)c(OC)c1 | 10µM* | -11.3 | u | u
COCCNc1nc(C(C)(C)C)nc2c1nnn2Cc1ccccc1Cl | 8.1% | x | 8.28µM* | 41.8%
CC1CC1C(=O)OCc1cc(=O)n2cc(Br)ccc2n1 (centres undefined) | 11.6% | -82.9* | 70.9% | 32.7%
CCn1nc(C)c(NS(=O)(=O)c2ccc(C)cc2)c1C | u | -74.5* | 24.4% | -10.3%
Cc1ccccc1-n1c(SCC(=O)c2c(N)n(C)c(=O)n(C)c2=O)nnc1-c1cccnc1 | 7.9% | -25.8 | -8.5% | -15.3%
CC(C)Oc1ccc(Cc2cnc(N)nc2N)cc1 | -12.6% | -12.3 | x | 6.57µM*
O=C(c1ccc(-c2ccc(Cl)cc2)o1)N1CCN(S(=O)(=O)c2cccs2)CC1 | u | -60.6* | u | u
O=S1(=O)N=C(N/N=C/c2ccccn2)c2ccccc21 | -0.8% | 31.4 | u | u
CC(=O)c1cn(CC(=O)Nc2ccccc2C)c2ccccc12 | u | -68.2* | u | 185.5%
O=C(COc1ccccc1F)Nc1ccc(Cl)c(-c2nc3ccccc3[nH]2)c1 | x | -36.2 | x | x
COc1ccc(CCC(=O)Nc2ccc(C)c(S(=O)(=O)N(C)C)c2)cc1OC | u | -77.5* | -2.3% | -7.2%
COc1ccc(NC(=O)c2ccc3c(c2)nnn3C2CCCC2)cc1Cl | x | -23.6 | x | x
CN1CCN(C2=Cc3cc(Cl)ccc3Sc3cc(F)ccc32)CC1 | 7.08µM* | -9.1 | 4.65µM* | u
CCC[C@H]1[C@@H](NS(=O)(=O)c2ccccc2)CC[C@@]23CCCN2C(=O)CCC[C@@H]13 | x | -10.2 | x | x
S=C(NCc1ccco1)Nc1ccc(Cl)cc1Cl | -14.1% | -73.6* | 73.3% | 33.5%
CCN(C)C(=O)c1coc(N2CCN(Cc3cccc(F)c3)C2=O)n1 | x | -10.8 | x | x
COC(=O)c1c(NC(NC(C)=O)C(Cl)(Cl)Cl)sc2c1CCCC2 (centres undefined) | 11.2µM* | -5.6 | u | 10.4µM*
COc1cc(C=C2C(=O)C=CC2=O)ccc1O | x | -87.9* | x | x
COc1ccc(CNCC(O)(c2ccc(Cl)cc2)c2ccc(Cl)cc2)cc1 | u | 36.7 | 1.17µM* | 1.04µM*
O=C(CCSCc1cccc(Cl)c1)N1CCN(c2ccc(Cl)cc2)CC1 | x | -63.3* | x | x
Cc1cc(C)c2cccc(NC(=S)NC(=O)c3ccccc3)c2n1 | u | -2.2 | 10.4µM* | 1.85µM*
SMILES | HCV inhibitor | HCMV antiviral | Pf growth 48h | Pf growth 96h
CCCCn1c(-c2nonc2NC(=O)c2ccccc2Cl)nc2ccccc21 | 1.6% | -76.9* | x | x
CO/N=C/C(c1ncc(C(F)(F)F)cc1Cl)S(=O)(=O)c1ccccc1 (centres undefined) | 14.6% | 42.9 | 10.4µM* | 9.28µM*
CN1CCN(S(=O)(=O)c2cccc(C(=O)Nc3sccc3C(N)=O)c2)CC1 | u | 46.9 | 13.1µM* | u
Cc1cc(C)cc(OC(=O)c2snnc2C)c1 | x | 11.1 | x | x
O=C1COc2ccc(S(=O)(=O)N3CCN(c4ccccc4)CC3)cc2N1 | 14.9% | -17.9 | -1.4% | u
O=C(O)c1cc(C2CC2)nn1-c1ccccc1 | 10.6% | 4.1 | x | 35.2%
COc1ccc(N2CCCC2)c(NC(=O)COc2ccccc2)c1 | u | -39.3 | -18.3% | 52.4%
CC[C@]12c3[nH]c4ccc(Cl)cc4c3CCN1C(=O)[C@@H](CC(=O)NC/C=C(\C)CCC=C(C)C)C[C@@H]2C(=O)N1CCN(C(=O)c2ccco2)CC1 | 11.2µM* | u | x | x
COc1ccc2c(c1)CCc1cc(C(=O)N3CCN(c4ccc(N5CCOCC5)nn4)CC3)sc1-2 | 10µM* | x | u | u
O=C(Nc1ccc(N2CCN(C(=O)c3ccco3)CC2)cc1)c1ccco1 | 5.4% | -30.6 | -9.2% | u
Cc1cc(=O)n2[nH]c(-c3ccsc3-n3c(C)ccc3C)cc2n1 | -7.4% | -17.0 | 73.3% | 6.57µM*
CC1(C)CC(NC(=O)C2CCC(=O)N(C3CC3)C2)CC(C)(C)C1 (centres undefined) | 22.2% | 22.6 | 8.3% | 8.28µM*
CCc1noc(C)c1C(=O)Nc1nc2c(C)cc(C)cc2s1 | 11.2µM* | -4.4 | 3.9% | 46.2%
Cc1ccccc1CNC(=O)c1cccc(NC(=O)N2CCSc3ncccc32)c1 | x | 0.0 | x | x
COc1cccc(-n2c(-c3ccco3)nc3nc4ccccc4nc32)c1 | -0.1% | u | 2.3% | 3.29µM*
Cn1cnc(CCNC(=O)[C@@H]2[C@@H](CO)[C@@H]3Cn4c(cccc4=O)[C@H]2N3C(=O)Nc2ccccc2)c1 | x | -6.3 | x | x
COc1ccccc1NC(=S)NC(=O)c1ccc(-c2ccc(Cl)cc2)o1 | u | -63.2* | 4.9% | 61.6%
COc1ccc(C(CNC(=O)c2ccc(-c3cccc(C(F)(F)F)c3)o2)N2CCOCC2)cc1 (centres undefined) | u | 18.6 | 6.57µM* | 1.47µM*
CN(C)CCN1C(=O)c2cccc3cc([N+](=O)[O-])cc(c23)C1=O | u | -97.6* | x | x
NC(=O)C1CCN(c2nc(C3CC3)nc3c2nnn3Cc2ccccc2Cl)CC1 | -17.7% | -39.2 | u | -7.8%[5.75 µM]
C/C=C1/NN(CCCN2CCN(c3cccc(Cl)c3)CC2)C(=O)N1CCOc1ccccc1 | x | x | -17.9% | -15.7%
COc1ccccc1CNC(=O)c1ccc(-c2ccccc2C(F)(F)F)o1 | -1.3%[8.37 µM] | 32.2 | u | u
CSc1ccc(CNC(=O)c2cc3c(=O)n(Cc4ccco4)ccc3nc2C)cc1 | x | -28.3 | x | x
C/C(=N\NC(=O)c1ccc(N2CCCC2=O)cc1)c1ccc(O)cc1O | u | 4.8 | 6.7% | -26.3%
C#CCOc1c(Br)cc(C2C(C(=O)OC)=C(C)NC3=C2C(=O)c2ccccc23)cc1OCC (centres undefined) | x | -62.8* | x | x
CCCCNC(=O)c1ccc2c(=O)n(-c3ccccc3)c(=O)[nH]c2c1 | x | -2.8 | x | x
Cc1ccc(NS(=O)(=O)c2cc(NC(=O)c3cc4c(s3)CCCC4)ccc2C)c(C)c1 | u | u | u | 10.4µM*
O=[N+]([O-])c1cc(Cl)cc(/C=N\Nc2ccccn2)c1O | u | -102.7* | u | u
CCCn1ccc2c(OCC(=O)NCc3ccccc3Cl)cccc2c1=O | x | 10.9 | x | x
Cc1cc(C)cc(Nc2nc3ccccc3nc2-n2nc(C)cc2C)c1 | x | 4.5 | x | x
